From PubChem BioAssay come the findings set out here.

Assay [1] in a line: AGP1-GFP expression modulators, hit retest, confirmation, cell-based, flow cytometry, S. cerevisiae, cherry picks (AID 2273;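 active = GFP response above 150% of the DMSO level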;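 also: median GFP channel fluorescence over the whole cell population gate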). Particulars: S. cerevisiae AGP1-GFP strain, 3 h, at 10 µM. (Flow cytometry measures light scatter and fluorescence of single cells or particles in a stream.)
Assay [2] concerns the target Integrin beta-1 (Homo sapiens) + Integrin alpha-4 (Homo sapiens) (UniProt P13612+P05556). Nature of the assay: inhibition of HUTS-21 binding to VLA-4, pilot screen, VLA-4 allosteric modulator project, U937 cells, HUTS-21 mAb, flow cytometry, validation set (AID 2674;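 active = inhibition above 50%, about 3 SD of the validation set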;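 also: antibody binding induced by the VLA-4 ligand LDV present at three times its Kd; 0% = LDV ligand with antibody and no compound and 100% = antibody without LDV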). The conditions noted are these: HUTS-21 LIBS mAb binding, at 6.7 µM, hits give high values, binding induced by LDV ligand.

Assay [3] can be described thus: superoxide lowering in aged yeast cells, pilot screen, validation compound set (AID 2706;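 active = superoxide response below 65% of plate, a cut near 3 SD across the whole screen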;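 also: yeast exposed to compound for one week at 30 degrees C before staining; 100% = mean of all compound wells on the same plate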). Particulars: S. cerevisiae aging, superoxide DHE fluorescence; at 10 µM; hits give low values.
In assay [4] the target is Beta-adrenergic receptor kinase 1 (Homo sapiens) (UniProt P25098). The assay can be described thus: GRK2 binders displacing RNA aptamer, biochemical, validation, human GRK2, bead flow cytometry (AID 488806;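 active = aptamer binding inhibition above 30%, about 3 SD of noise from non-fluorescent compounds; inactive = inhibition at or below 30%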). The conditions noted are these: bead-bound GRK2, FAM-aptamer displacement, at 10 µM, hits give high values.
The target of assay [5] is Beta-2 adrenergic receptor (Homo sapiens) (UniProt P07550). Nature of the assay: beta2AR agonists driving receptor internalization, pilot screen, cell-based, FAP fluorogen, flow cytometry, validation set (AID 504459;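 active = percent response above 42, roughly 3 SD of non-fluorescent test compounds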;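 also: agonist-driven loss of surface beta2AR via internalization measured by FAP dye flow cytometry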). The conditions noted are these: Am2.2-beta2AR cells, FAP surface receptor flow cytometry; at 10 µM; hits give high values.
In assay [6] the target is AP-2 complex subunit beta (Homo sapiens) (UniProt P63010). The assay can be described thus: inhibitors of arrestin peptide binding to AP2, pilot screen, biochemical, validation set, GST-AP2 beads, flow cytometry (AID 504541).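 Also: AP2 carries R879A mutation and is captured from E. coli lysate; bead-bound FITC arrestin peptide fluorescence measuring arrestin peptide binding to AP2; 0% = DMSO wells and 100% = excess unlabeled arrestin peptide control.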 Particulars: FITC arrestin peptide, at 10 µM, hits give high values, AP2 beta2 appendage fragment, R879A mutant.
The nature of assay [7]: yeast V-ATPase proton transport modulators, S. cerevisiae, pHLuorin, HTS validation (AID 504600; in the data active = response above about 15%;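 also: plate controls were DMSO for no effect and reference compound for full effect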). The conditions noted are these: S. cerevisiae pHLuorin cytosolic pH, at 10 µM, hits give high values.
In assay [8] the test system is anti-desmoglein-3 scFv antibody binding to human DSG3. The assay can be described thus: inhibitors of anti-DSG3 scFv binding to DSG3, pilot screen, biochemical, validation compound set, bead-based, flow cytometry (AID 588368;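 active = binding below the plate cutoff, the plate median minus 3 SD, with a reading above zero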;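 also: signal is the median channel fluorescence of bead-bound GFP antibody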). The conditions noted are these: Protein G beads, DSG3-Fc, scFv-GFP binding, at 10 µM, hits give low values.
Assay [9] is described as follows: inhibitors of fungal efflux pumps CDR1, CDR2, MDR1, pilot screen, validation compound set, multiplex, phenotypic (AID 588506;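 active = efflux inhibition above 0.42, the validation set average plus 4 SD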;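 also: Nile Red retained in cells so higher fluorescence means more efflux inhibition; 0 = negative control wells and 1 = enniatin B 25 µM full block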). Particulars: S. cerevisiae pump-expressing triplex, Nile Red efflux flow cytometry; at 10 µM; hits give high values; the pumps come from Candida albicans.
In assay [10] the target is ATP-binding cassette sub-family B member 6 (Homo sapiens) (UniProt Q9NP58). The assay can be described thus: ABCB6 transporter inhibitors, pilot screen, K562-ABCB6 cells, flow cytometry, validation set (AID 588550;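 active = inhibition above the screen-wide mean plus 3 SD, about 51%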;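 also: 0% = DMSO wells and 100% = benzethonium chloride 70 µM positive control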). Particulars: K562-ABCB6 porphyrin accumulation, 1 h, at 10 µM, hits give high values.
A short description of assay [11]: promoters of myeloid differentiation in arrested cells, primary screen, cell-based, GFP/MAC1 double positive, flow cytometry, validation set (AID 588685;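 active = differentiation response of at least 50%, scaled between solvent and reference control, from cells with both markers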;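 also: compound exposure lasts four days before antibody staining and flow analysis; 0% = DMSO wells and 100% = 5 µM fulvestrant positive control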). The conditions noted are these: ER-HoxA9 marrow cells, hits give high values, normalized: vehicle 0, fulvestrant 100.

A number with no mark means an inactive call. Activity calls are given as the source filed them.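 The calls were made as follows, unless noted: active = inhibition above 54%, about 3 SD of non-fluorescent compounds; inactive = the rest.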

As usually defined, the inhibition is the drop in the measured response relative to a control, in per cent.

Chain of ATP-binding cassette sub-family B member 6 (Homo sapiens) (Q9NP58 whole entry, looked up): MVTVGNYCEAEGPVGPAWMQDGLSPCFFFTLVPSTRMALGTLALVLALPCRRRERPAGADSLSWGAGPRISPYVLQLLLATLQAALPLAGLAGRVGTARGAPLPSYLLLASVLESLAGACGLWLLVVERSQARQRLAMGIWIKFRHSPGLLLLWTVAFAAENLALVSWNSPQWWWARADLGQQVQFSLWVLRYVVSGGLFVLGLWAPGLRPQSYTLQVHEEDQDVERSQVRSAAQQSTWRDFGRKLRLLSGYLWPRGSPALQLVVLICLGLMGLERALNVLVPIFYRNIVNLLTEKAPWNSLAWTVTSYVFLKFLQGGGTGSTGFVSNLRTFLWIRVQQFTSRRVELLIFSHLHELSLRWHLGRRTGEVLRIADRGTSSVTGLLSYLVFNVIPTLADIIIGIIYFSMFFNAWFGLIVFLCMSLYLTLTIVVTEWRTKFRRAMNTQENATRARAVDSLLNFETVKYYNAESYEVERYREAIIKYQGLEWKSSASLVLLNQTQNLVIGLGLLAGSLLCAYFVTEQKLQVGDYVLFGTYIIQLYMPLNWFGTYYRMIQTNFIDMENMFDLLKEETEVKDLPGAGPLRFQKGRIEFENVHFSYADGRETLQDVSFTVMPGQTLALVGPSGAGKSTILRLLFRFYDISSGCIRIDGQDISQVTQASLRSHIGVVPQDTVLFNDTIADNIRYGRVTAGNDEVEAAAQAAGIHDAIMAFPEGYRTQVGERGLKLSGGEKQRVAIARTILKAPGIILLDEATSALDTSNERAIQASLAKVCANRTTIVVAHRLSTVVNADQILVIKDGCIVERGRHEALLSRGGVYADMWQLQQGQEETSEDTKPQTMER
Chain of AP-2 complex subunit beta (Homo sapiens) (P63010 whole entry, looked up, the tested form may be a part, one chain of several): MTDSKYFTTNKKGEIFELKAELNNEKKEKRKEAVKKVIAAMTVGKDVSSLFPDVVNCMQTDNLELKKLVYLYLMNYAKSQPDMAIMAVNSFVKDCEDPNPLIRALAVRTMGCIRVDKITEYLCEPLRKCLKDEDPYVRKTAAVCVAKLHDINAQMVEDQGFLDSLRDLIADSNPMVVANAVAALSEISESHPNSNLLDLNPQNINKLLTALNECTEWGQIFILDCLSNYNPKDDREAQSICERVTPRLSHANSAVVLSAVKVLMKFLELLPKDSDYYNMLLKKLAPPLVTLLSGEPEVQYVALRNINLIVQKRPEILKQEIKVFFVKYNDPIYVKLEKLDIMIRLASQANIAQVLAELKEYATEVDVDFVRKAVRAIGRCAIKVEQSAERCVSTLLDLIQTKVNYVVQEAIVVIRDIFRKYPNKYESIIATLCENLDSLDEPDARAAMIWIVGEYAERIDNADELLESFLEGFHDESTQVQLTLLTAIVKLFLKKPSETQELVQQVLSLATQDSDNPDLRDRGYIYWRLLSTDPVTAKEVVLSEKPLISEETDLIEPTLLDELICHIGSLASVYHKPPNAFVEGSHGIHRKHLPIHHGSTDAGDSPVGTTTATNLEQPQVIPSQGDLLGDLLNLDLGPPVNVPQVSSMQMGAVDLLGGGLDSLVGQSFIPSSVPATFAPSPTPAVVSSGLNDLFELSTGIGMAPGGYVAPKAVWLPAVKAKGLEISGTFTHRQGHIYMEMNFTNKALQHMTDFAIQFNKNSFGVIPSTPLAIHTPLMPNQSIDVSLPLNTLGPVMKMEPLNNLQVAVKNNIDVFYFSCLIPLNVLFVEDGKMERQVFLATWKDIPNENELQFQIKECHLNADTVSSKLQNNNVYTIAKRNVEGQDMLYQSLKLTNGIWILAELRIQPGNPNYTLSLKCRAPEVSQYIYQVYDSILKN
Chain of Beta-adrenergic receptor kinase 1 (Homo sapiens) (P25098 whole entry, looked up): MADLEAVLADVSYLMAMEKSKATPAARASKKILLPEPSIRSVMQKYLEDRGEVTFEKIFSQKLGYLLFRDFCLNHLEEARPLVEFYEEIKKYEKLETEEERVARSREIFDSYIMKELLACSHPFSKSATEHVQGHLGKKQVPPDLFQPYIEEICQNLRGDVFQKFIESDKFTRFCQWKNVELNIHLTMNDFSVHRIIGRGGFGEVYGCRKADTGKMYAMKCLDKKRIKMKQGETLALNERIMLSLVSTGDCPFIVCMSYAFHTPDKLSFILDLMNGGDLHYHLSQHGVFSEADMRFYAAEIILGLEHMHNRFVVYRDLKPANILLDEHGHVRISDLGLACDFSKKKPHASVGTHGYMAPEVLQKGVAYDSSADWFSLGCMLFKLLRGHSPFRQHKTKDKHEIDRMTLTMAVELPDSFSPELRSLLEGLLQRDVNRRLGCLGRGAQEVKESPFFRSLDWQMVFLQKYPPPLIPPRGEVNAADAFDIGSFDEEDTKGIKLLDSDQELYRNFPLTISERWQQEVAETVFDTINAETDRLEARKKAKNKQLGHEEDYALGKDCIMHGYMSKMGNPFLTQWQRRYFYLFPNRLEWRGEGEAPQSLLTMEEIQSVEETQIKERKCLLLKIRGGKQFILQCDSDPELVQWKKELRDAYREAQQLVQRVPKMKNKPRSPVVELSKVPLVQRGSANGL
Chain of Beta-2 adrenergic receptor (Homo sapiens) (P07550 whole entry, looked up): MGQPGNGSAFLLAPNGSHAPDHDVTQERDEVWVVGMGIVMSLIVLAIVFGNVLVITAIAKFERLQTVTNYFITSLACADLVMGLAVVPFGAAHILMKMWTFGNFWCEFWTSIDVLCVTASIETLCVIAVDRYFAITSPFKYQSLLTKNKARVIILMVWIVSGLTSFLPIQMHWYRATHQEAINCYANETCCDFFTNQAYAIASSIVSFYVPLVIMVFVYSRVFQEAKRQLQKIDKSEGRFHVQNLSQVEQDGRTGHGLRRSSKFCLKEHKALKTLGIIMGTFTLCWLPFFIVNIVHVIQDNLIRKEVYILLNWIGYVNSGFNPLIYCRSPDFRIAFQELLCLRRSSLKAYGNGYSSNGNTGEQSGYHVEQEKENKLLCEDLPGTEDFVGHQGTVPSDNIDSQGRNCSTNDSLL
Chain of Integrin beta-1 (Homo sapiens) + Integrin alpha-4 (Homo sapiens) (P05556 whole entry, looked up): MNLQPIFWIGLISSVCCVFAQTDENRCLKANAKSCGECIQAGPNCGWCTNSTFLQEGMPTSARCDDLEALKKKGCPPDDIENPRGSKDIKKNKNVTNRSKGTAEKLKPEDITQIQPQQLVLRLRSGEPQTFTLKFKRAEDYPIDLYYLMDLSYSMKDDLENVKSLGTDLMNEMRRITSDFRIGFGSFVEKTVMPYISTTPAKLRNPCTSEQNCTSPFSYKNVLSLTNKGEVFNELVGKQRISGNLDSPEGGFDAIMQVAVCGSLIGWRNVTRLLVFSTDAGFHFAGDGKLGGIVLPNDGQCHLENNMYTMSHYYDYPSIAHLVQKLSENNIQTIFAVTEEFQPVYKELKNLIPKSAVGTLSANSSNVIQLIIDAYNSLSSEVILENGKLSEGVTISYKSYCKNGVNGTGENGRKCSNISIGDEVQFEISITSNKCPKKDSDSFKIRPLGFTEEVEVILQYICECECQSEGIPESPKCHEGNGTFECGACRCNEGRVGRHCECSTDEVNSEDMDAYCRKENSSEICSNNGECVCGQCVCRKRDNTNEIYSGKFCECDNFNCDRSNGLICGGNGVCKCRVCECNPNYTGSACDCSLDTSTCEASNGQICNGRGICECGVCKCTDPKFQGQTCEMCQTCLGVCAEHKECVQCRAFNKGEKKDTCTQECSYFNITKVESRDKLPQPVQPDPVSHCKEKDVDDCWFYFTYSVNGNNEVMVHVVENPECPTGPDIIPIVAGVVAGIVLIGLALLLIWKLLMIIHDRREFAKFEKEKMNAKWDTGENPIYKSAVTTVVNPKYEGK
Chain of Integrin beta-1 (Homo sapiens) + Integrin alpha-4 (Homo sapiens) (P13612 whole entry, looked up): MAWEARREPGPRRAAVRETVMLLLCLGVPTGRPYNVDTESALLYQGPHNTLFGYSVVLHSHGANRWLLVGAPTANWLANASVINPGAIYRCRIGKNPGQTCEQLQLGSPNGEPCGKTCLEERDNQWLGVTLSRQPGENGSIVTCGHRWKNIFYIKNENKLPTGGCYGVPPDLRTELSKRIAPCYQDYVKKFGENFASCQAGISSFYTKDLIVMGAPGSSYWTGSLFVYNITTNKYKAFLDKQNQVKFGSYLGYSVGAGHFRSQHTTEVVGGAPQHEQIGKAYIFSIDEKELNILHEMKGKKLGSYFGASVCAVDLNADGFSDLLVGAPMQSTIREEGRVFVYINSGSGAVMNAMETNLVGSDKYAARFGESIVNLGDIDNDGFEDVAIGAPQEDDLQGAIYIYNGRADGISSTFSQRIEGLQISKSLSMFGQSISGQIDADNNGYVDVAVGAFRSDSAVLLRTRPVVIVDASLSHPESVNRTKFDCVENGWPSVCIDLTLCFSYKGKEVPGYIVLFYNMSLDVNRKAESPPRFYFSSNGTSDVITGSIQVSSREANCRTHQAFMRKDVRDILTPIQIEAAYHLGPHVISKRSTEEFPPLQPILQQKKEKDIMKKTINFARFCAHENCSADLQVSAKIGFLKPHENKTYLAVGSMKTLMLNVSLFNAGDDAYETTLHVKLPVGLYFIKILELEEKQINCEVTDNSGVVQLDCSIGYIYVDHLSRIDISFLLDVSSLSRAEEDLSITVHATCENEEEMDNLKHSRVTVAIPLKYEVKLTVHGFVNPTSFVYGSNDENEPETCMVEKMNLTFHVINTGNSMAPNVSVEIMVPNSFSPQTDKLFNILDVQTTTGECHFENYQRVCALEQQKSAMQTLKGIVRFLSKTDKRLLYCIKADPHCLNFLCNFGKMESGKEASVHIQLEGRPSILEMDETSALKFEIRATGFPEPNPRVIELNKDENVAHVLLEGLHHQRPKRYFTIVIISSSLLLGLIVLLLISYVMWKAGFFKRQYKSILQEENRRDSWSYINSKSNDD

On to `COc1ccc(-c2noc(-c3ccccc3-c3ccccc3)n2)cc1`, for which, in assay [1], the GFP response, % of DMSO was 101%. Moreover, the inhibition in assay [2] is -15.8%; in assay [6], 19.4%; in assay [10] it was 6%. In [3], the superoxide response (% of plate) is 94.3%. Further, the aptamer binding inhibition in assay [4] is 8%. Besides, the response was 3.77% in [5] and -3.56% in assay [7]. Also, the binding (% of control) in assay [8] is 100%. Moreover, the efflux inhibition (fraction of control) in assay [9] is 0.19. In addition, in assay [11], the differentiation response was -1.64%.

Regarding `O=C(O)CCNC(=O)c1ccccc1`, in [1], the GFP response, % of DMSO was 104%. Moreover, the figures for the inhibition in assay [2], in [6] and in [10] were -4.21%, 47.5% and 112% (active), respectively. In [3], the superoxide response (% of plate) was 94.8%. Also, in assay [4], the aptamer binding inhibition is 3%. Further, the response in assay [5] is 3.62%; in assay [7] it was -1.09%. Moreover, the binding (% of control) in [8] was 98.7%. In addition, the efflux inhibition (fraction of control) in assay [9] is 0.52 (active). Further, in [11], the differentiation response is 26.2%.

For the compound `O=C(NC1CCCCC1)N1CCc2[nH]c3ccccc3c2C1`, the GFP response, % of DMSO in [1] is 96%. For the same compound, the inhibition is 24.9% in [2], 12.6% in [6] and 6% in assay [10]. In assay [3], the superoxide response (% of plate) is 90.3%. The aptamer binding inhibition in [4] is 3%. Moreover, the response in assay [5] is 10.8%; in assay [7] it was 13.8%. Besides, the binding (% of control) in assay [8] was 219%. Moreover, the efflux inhibition (fraction of control) in assay [9] is 0.27. Also, in assay [11], the differentiation response is 10.6%.

For the compound `CCOC(=O)C(Cc1cc(C(C)=O)ccc1OC(C)C)C(=O)OCC`, in assay [1], the GFP response, % of DMSO was 90.8%. Further, the inhibition was -1.3% in [2], 47% in [6] and 10% in [10]. Besides, the superoxide response (% of plate) in [3] was 91%. Moreover, the aptamer binding inhibition in [4] was 4%. The values for the response in assay [5] and in assay [7] were -7.47% and -8.56%, respectively. Besides, the binding (% of control) in assay [8] was 99.8%. For the same compound, the efflux inhibition (fraction of control) in assay [9] is -0.09. The differentiation response in assay [11] was 4.09%.

On to `CCCCCCCC(=O)OCC(=O)[C@@]1(O)CC[C@H]2[C@@H]3CCC4=CC(=O)CC[C@]4(C)[C@H]3[C@@H](O)C[C@@]21C`, for which the GFP response, % of DMSO in assay [1] is 101%. Besides, the inhibition in assay [2] was 11%; in [6] it was -9.35%; in assay [10] it was 14%. In addition, in [3], the superoxide response (% of plate) is 108%. Further, the aptamer binding inhibition in [4] is 4%. Further, the response in assay [5] is 0.19%; in assay [7], 10.5%. The binding (% of control) in assay [8] was 97.1%. In addition, the efflux inhibition (fraction of control) in assay [9] is 0.74 (active). Besides, the differentiation response in assay [11] was 5.13%.
